Laboratory results from PubChem BioAssay (EPA / NIEHS).
The source made the active and inactive calls. Rule for the calls: active = hit-call score of the fitted dose curve at least 0.9, where 1 is the maximum; inactive = score below 0.9.

Tests used:
Details in all cases: mRNA level, 48 h; actives raise or lower the signal
CYP2C9 (gene 1559) = assay: LTEA_HepaRG_CYP2C9: Life Technologies and Expression Analysis (LTEA) Assay for CYP2C9 using HepaRG (AID 2283484)
Method in brief: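 Eight-point concentration-response (highest 100 uM, half-log dilutions) in HepaRG cells for 48 h; CYP2C9 expression by qRT-PCR normalized to ACTB, GAPDH, POLR2A. Bidirectional fit, DMSO baseline.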

CYP2E1 (gene 1571) = assay: LTEA_HepaRG_CYP2E1: Life Technologies and Expression Analysis (LTEA) Assay for CYP2E1 using HepaRG (AID 2283485)
Method in brief: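 Readout is qRT-PCR of CYP2E1 mRNA, normalized to three housekeeping genes and fitted bidirectionally against 0.5% DMSO. HepaRG cells were dosed 48 h at eight concentrations, highest 100 uM with half-log dilutions.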

CYP4A11 (gene 1579) = assay: LTEA_HepaRG_CYP4A11: Life Technologies and Expression Analysis (LTEA) Assay for CYP4A11 using HepaRG (AID 2283486)
Method in brief: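 Readout is CYP4A11 transcript level by qRT-PCR, normalized to three housekeeping genes and fitted bidirectionally against 0.5% DMSO. Human HepaRG cells were treated 48 h, in duplicate, with an 8-point half-log series topping at 100 uM.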

[1] = read-out: Cytochrome P450 3A4 (Homo sapiens) (UniProt P08684); assay: LTEA_HepaRG_CYP3A4: Life Technologies and Expression Analysis (LTEA) Assay for CYP3A4 using HepaRG (AID 2283487)
Method in brief: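 Differentiated HepaRG cells, plated 48 h, then dosed 48 h in serum-free induction medium with 0.5% DMSO, 8 half-log concentrations up to 100 uM, duplicate. CYP3A4 mRNA by qRT-PCR, normalized to ACTB/GAPDH/POLR2A; bidirectional fit versus DMSO.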

[2] = read-out: DNA damage-inducible transcript 3 (DDIT3), DDIT3 (gene 1649); assay: LTEA_HepaRG_DDIT3: Life Technologies and Expression Analysis (LTEA) Assay for DNA damage-inducible transcript 3 (DDIT3) using HepaRG (AID 2283488)
Method in brief: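 Cells are human HepaRG liver cells treated for 48 h with eight half-log concentrations up to 100 uM in 0.5% DMSO. Transcript levels come from qRT-PCR normalized to three housekeeping genes, with activity fitted in both directions relative to vehicle.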

[3] = read-out: Pro-epidermal growth factor (Homo sapiens) (UniProt P01133); assay: LTEA_HepaRG_EGF: Life Technologies and Expression Analysis (LTEA) Assay for Epidermal growth factor (EGF) using HepaRG (AID 2283489)
Method in brief: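 EGF transcript measured by Fluidigm TaqMan qRT-PCR with three housekeeping genes for normalization, 48 h after dosing HepaRG cultures in duplicate (top 100 uM, half-log steps, 0.5% DMSO vehicle). Gain or loss relative to DMSO fitted.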

[4] = read-out: Early growth response protein 1 (EGR1) transcription factor, EGR1 (gene 1958); assay: LTEA_HepaRG_EGR1: Life Technologies and Expression Analysis (LTEA) Assay for Early growth response protein 1 (EGR1) transcription factor using HepaRG (AID 2283490)
Method in brief: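 EGR1 expression change in human HepaRG after 48 h chemical exposure, assessed by housekeeping-normalized qRT-PCR; concentration-response up to 100 uM, fitted in both directions against DMSO controls.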

[5] = read-out: Ezrin (EZR), EZR (gene 7430); assay: LTEA_HepaRG_EZR: Life Technologies and Expression Analysis (LTEA) Assay for Ezrin (EZR) using HepaRG (AID 2283491)
Method in brief: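 EZR transcript levels came from Fluidigm qRT-PCR and were normalized to three housekeeping genes after 48 h chemical exposure of HepaRG cells. Dosing used an 8-point half-log series with a 100 uM top concentration in 0.5% DMSO, tested in duplicate; both directions were fitted versus vehicle.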

[6] = read-out: Cytochrome P450 3A7 (Homo sapiens) (UniProt P24462); assay: LTEA_HepaRG_CYP3A7: Life Technologies and Expression Analysis (LTEA) Assay for CYP3A7 using HepaRG (AID 2283492)
Method in brief: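 CYP3A7 transcript measured by qRT-PCR (ACTB, GAPDH, POLR2A normalization) after 48 h chemical exposure of HepaRG cells in duplicate. Eight half-log concentrations, maximum 100 uM, 0.5% DMSO vehicle; bidirectional curve fitting against DMSO baseline.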

CYP3A5 (gene 1577) = assay: LTEA_HepaRG_CYP3A5: Life Technologies and Expression Analysis (LTEA) Assay for CYP3A5 using HepaRG (AID 2283493)
Method in brief: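 Human HepaRG hepatic cells receive 48 h chemical treatment at eight concentrations (half-log steps from 100 uM) in 0.5% DMSO. Expression of CYP3A5 is quantified by Fluidigm qRT-PCR and normalized to three reference genes.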

[7] = read-out: Fatty Acid-Binding Protein 1 (FABP1), FABP1 (gene 2168); assay: LTEA_HepaRG_FABP1: Life Technologies and Expression Analysis (LTEA) Assay for Fatty Acid-Binding Protein 1 (FABP1) using HepaRG (AID 2283494)
Method in brief: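 Values reflect bidirectional concentration-response fitting of FABP1 mRNA change against 0.5% DMSO controls. Human HepaRG cultures received eight half-log doses (top 100 uM) for 48 h; expression quantified by TaqMan qRT-PCR with housekeeping-gene normalization.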

[8] = read-out: Cytochrome P450 4A22 (Homo sapiens) (UniProt Q5TCH4); assay: LTEA_HepaRG_CYP4A22: Life Technologies and Expression Analysis (LTEA) Assay for Cytochrome P450 4A22 (CYP4A22) using HepaRG (AID 2283495)
Method in brief: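 Gene expression measured by qRT-PCR against three housekeeping genes (ACTB, GAPDH, POLR2A), with gain or loss fitted relative to 0.5% DMSO vehicle. HepaRG cultures received 48 h chemical treatment, top concentration 100 uM, half-log steps, duplicate wells.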

[9] = read-out: Cytochrome P450 7A1 (Homo sapiens) (UniProt P22680); assay: LTEA_HepaRG_CYP7A1: Life Technologies and Expression Analysis (LTEA) Assay for Cytochrome P450 7A1 (CYP7A1) using HepaRG (AID 2283496)
Method in brief: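 HepaRG, 48 h exposure, 8-pt half-log series from 100 uM, 0.5% DMSO vehicle, duplicates. Readout: TaqMan qRT-PCR mRNA vs three housekeeping genes; bidirectional curve fit against DMSO baseline.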

[10] = read-out: Glutathione S-Transferase (GSTA2), GSTA2 (gene 2939); assay: LTEA_HepaRG_GSTA2: Life Technologies and Expression Analysis (LTEA) Assay for Glutathione S-Transferase (GSTA2) using HepaRG (AID 2283497)
Method in brief: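 Oxidative-stress marker GSTA2 is quantified by TaqMan qRT-PCR in HepaRG cultures treated 48 h across an eight-point range to 100 uM. Expression is normalized to endogenous controls and compared with 0.5% DMSO vehicle.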

[11] = read-out: Glutamate-cysteine ligase catalytic (GCLC), GCLC (gene 2729); assay: LTEA_HepaRG_GCLC: Life Technologies and Expression Analysis (LTEA) Assay for Glutamate-cysteine ligase catalytic (GCLC) using HepaRG (AID 2283498)
Method in brief: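 Oxidative-stress marker GCLC is measured as mRNA change in human HepaRG liver cells after 48 h chemical treatment in 0.5% DMSO, eight concentrations from 100 uM. Activity is fitted bidirectionally against vehicle.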

[12] = read-out: growth arrest and DNA damage 45 (GADD45G), GADD45G (gene 10912); assay: LTEA_HepaRG_GADD45G: Life Technologies and Expression Analysis (LTEA) Assay for growth arrest and DNA damage 45 (GADD45G) using HepaRG (AID 2283499)
Method in brief: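 GADD45G transcript level by qRT-PCR (housekeeping-normalized: ACTB, GAPDH, POLR2A) after 48 h chemical treatment of a single HepaRG lot in serum-free induction medium; eight-point half-log series up to 100 uM in 0.5% DMSO, duplicates, up- or down-regulation scored.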

[13] = read-out: Glutamate-cysteine ligase regulatory (GCLM), GCLM (gene 2730); assay: LTEA_HepaRG_GCLM: Life Technologies and Expression Analysis (LTEA) Assay for Glutamate-cysteine ligase regulatory (GCLM) using HepaRG (AID 2283500)
Method in brief: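 Endpoint is GCLM transcript level by qRT-PCR, normalized to three housekeeping genes, after 48 h chemical exposure of human HepaRG cells (0.5% DMSO vehicle, top 100 uM, half-log dilutions). Fitting was bidirectional relative to DMSO.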

[14] = read-out: Glutathione S-transferase M3 (GSTM3), GSTM3 (gene 2947); assay: LTEA_HepaRG_GSTM3: Life Technologies and Expression Analysis (LTEA) Assay for Glutathione S-transferase M3 (GSTM3) using HepaRG (AID 2283501)
Method in brief: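 GSTM3 transcript levels came from Fluidigm TaqMan qRT-PCR normalized to three housekeeping genes, fitted in both directions against DMSO. HepaRG cultures received chemicals for 48 h in serum-free induction medium (0.5% DMSO), 8 half-log concentrations up to 100 uM, duplicate.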

[15] = read-out: Heat shock 70 kDa protein 1 (HSPA1A), gene 3303; assay: LTEA_HepaRG_HSPA1A: Life Technologies and Expression Analysis (LTEA) Assay for Heat shock 70 kDa protein 1 (HSPA1A) using HepaRG (AID 2283502)
Method in brief: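 Cells were plated and cultured for 48 h, then switched to serum-free induction medium. Chemicals were added at eight half-log concentrations up to 100 uM for 48 h. RNA was then isolated and HSPA1A measured by qRT-PCR with bidirectional curve fitting against DMSO.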

[16] = read-out: Hypoxia-inducible factor 1-alpha (Homo sapiens) (UniProt Q16665); assay: LTEA_HepaRG_HIF1A: Life Technologies and Expression Analysis (LTEA) Assay for Hypoxia-inducible factor 1 (HIF1A) Trancription factor using HepaRG (AID 2283503)
Method in brief: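 HIF1A transcript level read by qRT-PCR (ACTB, GAPDH, POLR2A normalization) after 48 h chemical exposure of HepaRG cultures. Eight half-log concentrations, top 100 uM, 0.5% DMSO vehicle, duplicates; bidirectional curve fit against DMSO baseline.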

Measured: outcome

Cytochrome P450 3A4 (Homo sapiens), sequence (P08684 whole entry, looked up): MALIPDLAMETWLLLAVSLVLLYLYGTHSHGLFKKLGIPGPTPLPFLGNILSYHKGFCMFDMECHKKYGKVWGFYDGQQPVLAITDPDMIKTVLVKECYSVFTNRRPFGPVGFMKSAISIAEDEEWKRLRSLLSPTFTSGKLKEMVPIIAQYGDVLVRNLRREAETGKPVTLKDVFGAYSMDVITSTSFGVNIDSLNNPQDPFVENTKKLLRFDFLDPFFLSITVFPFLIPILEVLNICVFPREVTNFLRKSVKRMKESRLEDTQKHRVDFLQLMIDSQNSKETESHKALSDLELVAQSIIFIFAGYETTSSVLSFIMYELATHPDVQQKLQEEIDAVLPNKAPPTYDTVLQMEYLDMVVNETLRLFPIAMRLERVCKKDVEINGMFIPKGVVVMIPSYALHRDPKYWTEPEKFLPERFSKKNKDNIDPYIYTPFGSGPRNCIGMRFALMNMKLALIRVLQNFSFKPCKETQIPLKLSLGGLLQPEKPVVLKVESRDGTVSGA
Hypoxia-inducible factor 1-alpha (Homo sapiens), sequence (Q16665 whole entry, looked up): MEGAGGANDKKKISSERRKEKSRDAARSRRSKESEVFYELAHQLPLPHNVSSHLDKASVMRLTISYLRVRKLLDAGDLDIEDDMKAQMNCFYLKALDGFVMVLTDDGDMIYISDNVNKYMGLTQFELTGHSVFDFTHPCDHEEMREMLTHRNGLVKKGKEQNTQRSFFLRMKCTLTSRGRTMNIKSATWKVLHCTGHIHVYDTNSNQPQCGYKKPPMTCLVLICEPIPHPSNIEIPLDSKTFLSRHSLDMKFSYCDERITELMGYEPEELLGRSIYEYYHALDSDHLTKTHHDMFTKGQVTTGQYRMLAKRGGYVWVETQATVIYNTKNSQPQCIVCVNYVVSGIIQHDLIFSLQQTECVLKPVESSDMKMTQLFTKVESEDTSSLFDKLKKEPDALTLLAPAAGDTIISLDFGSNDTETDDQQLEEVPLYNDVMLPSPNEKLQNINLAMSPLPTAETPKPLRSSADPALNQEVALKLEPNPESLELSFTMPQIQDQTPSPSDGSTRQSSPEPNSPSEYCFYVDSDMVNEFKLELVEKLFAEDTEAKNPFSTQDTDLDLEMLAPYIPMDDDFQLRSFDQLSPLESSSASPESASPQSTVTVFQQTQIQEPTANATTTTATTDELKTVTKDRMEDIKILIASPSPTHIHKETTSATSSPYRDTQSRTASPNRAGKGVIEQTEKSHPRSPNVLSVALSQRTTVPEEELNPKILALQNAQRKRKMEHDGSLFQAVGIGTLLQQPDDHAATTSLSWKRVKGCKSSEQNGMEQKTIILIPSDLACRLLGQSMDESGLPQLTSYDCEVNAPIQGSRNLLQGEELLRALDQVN
Cytochrome P450 3A7 (Homo sapiens), sequence (P24462 whole entry, looked up): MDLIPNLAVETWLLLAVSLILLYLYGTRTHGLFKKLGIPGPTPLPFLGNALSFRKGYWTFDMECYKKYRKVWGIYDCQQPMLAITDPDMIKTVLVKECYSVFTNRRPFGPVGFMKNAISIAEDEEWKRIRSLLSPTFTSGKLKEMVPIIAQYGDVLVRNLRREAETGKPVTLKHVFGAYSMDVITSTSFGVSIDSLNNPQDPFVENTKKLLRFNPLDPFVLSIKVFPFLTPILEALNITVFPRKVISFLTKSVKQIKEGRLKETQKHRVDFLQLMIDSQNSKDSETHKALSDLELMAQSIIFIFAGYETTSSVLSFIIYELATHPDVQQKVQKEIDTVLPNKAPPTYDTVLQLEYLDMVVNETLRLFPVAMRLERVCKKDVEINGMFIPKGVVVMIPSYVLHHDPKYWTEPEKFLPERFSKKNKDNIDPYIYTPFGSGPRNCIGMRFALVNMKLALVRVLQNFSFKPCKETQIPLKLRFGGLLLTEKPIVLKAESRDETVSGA

CCCCC(CC)CO (stereo not drawn)
inactive: CYP2C9 (gene 1559) | CYP2E1 (gene 1571) | CYP4A11 (gene 1579) | [1] | [2] | [3] | [4] | [5] | [6] | CYP3A5 (gene 1577) | [7] | [8] | [9] | [10] | [11] | [12] | [13] | [14] | [15] | [16]

Cc1ccc(C(C)(C)C)c(O)c1
inactive: CYP2C9 (gene 1559) | CYP2E1 (gene 1571) | CYP4A11 (gene 1579) | [1] | [2] | [3] | [4] | [5] | CYP3A5 (gene 1577) | [7] | [8] | [9] | [10] | [11] | [12] | [13] | [14] | [15] | [16]

C#CC(O)C(CC)CCCC (stereo not drawn)
inactive: CYP2C9 (gene 1559) | CYP2E1 (gene 1571) | CYP4A11 (gene 1579) | [1] | [2] | [3] | [4] | [5] | CYP3A5 (gene 1577) | [7] | [8] | [9] | [10] | [11] | [12] | [13] | [14] | [15] | [16]
